Laboratory results: PubChem BioAssay (NCI)
About 79,000 compounds went through this panel and 15% of them were active in at least one assay; those are over-represented in the sample as a whole. Rule as the data show it: active = growth inhibition above about 70%; inactive = the rest.

Key:
[1] = NCI Yeast Anticancer Drug Screen. Data for the rad50 strain (AID 155);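 also: 0% = growth of vehicle-only cultures of the same strain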; conditions: S. cerevisiae rad50 strain growth inhibition; at 50.0 µM; active compounds read high
Procedure, shortened: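 A DNA repair-deficient yeast mutant serves as the test organism; compound-induced growth inhibition is calculated against vehicle-treated cells.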

[2] = NCI Yeast Anticancer Drug Screen. Data for the mec2-1 strain (AID 157); conditions: S. cerevisiae mec2-1 strain, at 50.0 µM, active compounds read high
Procedure, shortened: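 Growth inhibition is read against vehicle-treated controls after compound exposure of the mec2-1 yeast strain, which is defective in DNA damage repair or cell cycle control.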

[3] = NCI Yeast Anticancer Drug Screen. Data for the sgs1 mgt1 strain (AID 161);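 also: 0% = growth of cultures given vehicle only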; conditions: S. cerevisiae sgs1 mgt1 strain, at 50.0 µM, active compounds read high
Procedure, shortened: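 Compounds are added to genetically altered yeast, and growth is compared with cultures given vehicle alone to give percent inhibition.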

[4] = NCI Yeast Anticancer Drug Screen. Data for the cln2 rad14 strain (AID 165);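 also: 0% = growth equal to vehicle treated cultures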; conditions: S. cerevisiae cln2 rad14 strain, at 50.0 µM, active compounds read high
Procedure, shortened: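 Growth inhibition, relative to vehicle-treated controls, is the read-out. The test organism is a yeast strain with defined genetic alterations, cln2 rad14.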

[5] = NCI Yeast Anticancer Drug Screen. Data for the bub3 strain (AID 167); conditions: S. cerevisiae bub3 mutant strain, at 50.0 µM, active compounds read high
Procedure, shortened: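 Inhibition values come from growth of compound-treated mutant yeast normalised to vehicle-treated controls.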

[6] = NCI Yeast Anticancer Drug Screen. Data for the mlh1 rad18 strain (AID 175); conditions: S. cerevisiae mlh1 rad18 strain growth inhibition; at 50.0 µM; active compounds read high
Procedure, shortened: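 Cells of a genetically altered yeast strain, deficient in DNA damage repair, were treated with compound. Their growth was then compared with that of vehicle-treated cultures to give inhibition.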

Measured: growth inhibition

O=c1c(SCc2ccc(Cl)cc2Cl)c(SCc2ccc(Cl)cc2Cl)cnn1-c1ccccc1
inactive: [1] 16.8% | [2] -1.4% | [3] 7.3% | [4] 23.9% | [5] 1.05% | [6] 4.05%

O=C(NNC(=O)c1ccccc1Br)c1ccccc1Br
inactive: [1] -18.9% | [2] -48.8% | [3] -9.6% | [4] 0.45% | [5] -25.1% | [6] -18.1%

O=C1N2Cc3c4ccc5c3CN3C(=O)N6Cc7c(ccc(c7CN1C6(c1ccccc1)C23c1ccccc1)OCCOCCNCCOCCO4)OCCOCCNCCOCCO5 (stereo not given)
inactive: [1] -31.1% | [2] -26.2% | [3] -34.2% | [4] 3.4% | [5] -16.2% | [6] -30.1%

CC(O)/C=C/c1ccccc1O (stereo not given)
inactive: [1] 2.05% | [2] 2.85% | [3] -13.9% | [4] -41.5% | [5] -5.65% | [6] -13.6%

COC(=O)C(C)CC(C)C(=O)OC (stereo not given)
inactive: [1] 19.6% | [2] -15.8% | [3] 17.6% | [4] 12.7% | [5] -2.95% | [6] 16.4%

O=S(=O)(O)c1cc(O)c2ccc3c(S(=O)(=O)O)cc(S(=O)(=O)O)c4ccc1c2c34
inactive: [1] -11.7% | [2] -23.1% | [3] -2.85% | [4] 6.8% | [5] 10.6% | [6] 3.75%

CC1CCOC(c2ccccc2Cl)O1 (stereo not given)
inactive: [1] -25% | [2] 14.1% | [3] -4.55% | [4] -12.1% | [5] -9.3% | [6] 5%

[N-]=[N+]=NC12CC3CC4C5CC(CC41)CC2[C@H]5C3
inactive: [1] 13.1% | [2] -5.35% | [3] -6.1% | [4] -0.55% | [5] -17.1% | [6] -14.4%

Cc1ccc(CSC(=S)NNc2ccccc2)cc1C
inactive: [1] -28.6% | [2] -44.3% | [3] -2.15% | [4] -13.6% | [5] -32.6% | [6] -35.8%

O=C(O)c1c(O)cc(=O)oc1-c1ccccc1Cl
inactive: [1] -17.4% | [2] -23.2% | [3] -17.4% | [4] -13.6% | [5] -18.9% | [6] -16.9%

CC(C)N1CCC(OC(=O)Nc2ccccc2)C1 (stereo not given)
inactive: [1] 3.85% | [2] 5.6% | [3] -7.75% | [4] -27.1% | [5] -14.5% | [6] 8.35%

CCOC(=O)c1cccc(N)c1
inactive: [1] -9.6% | [2] -22.2% | [3] -25% | [4] -6.35% | [5] -12.5% | [6] -6.8%

COc1cc2c(cc1OC)C(CCN)NCC2 (stereo not given)
inactive: [1] -8.75% | [2] 7.2% | [3] -2.55% | [4] 7.3% | [5] -3.95% | [6] -9.25%

Cc1nc(C(N)=S)sc1C(=O)/C=C/c1c(O)ccc2ccccc12
inactive: [1] 49.4% | [2] 9.55% | [3] 33.4% | [4] 23.8% | [5] 31.1% | [6] 40.3%

NS(=O)(=O)c1ccc(NC(=O)Nc2ccc(Cl)cc2[N+](=O)[O-])cc1
inactive: [1] -9.5% | [2] 18.6% | [3] 30.1% | [4] -16.7% | [5] 29.9% | [6] 30.4%

O=C(Oc1ccc2ccccc2c1)c1ccccc1
inactive: [1] 28.4% | [2] 4.4% | [3] 28.4% | [4] 21.9% | [5] 2.7% | [6] 10.1%

COc1cc(C2CC(C)(OC)Oc3cc4c(cc32)OCO4)cc(OC)c1OC (stereo not given)
inactive: [1] 42.5% | [2] -2.6% | [3] 2.7% | [4] 19.8% | [5] 19.3% | [6] 20.2%

CC1CCC(=O)N1C (stereo not given)
inactive: [1] -19.1% | [2] -1.35% | [3] -16.1% | [4] -21.6% | [5] -0.45% | [6] -9.5%

CCN(CC(=O)O)C(=O)c1cccnc1
inactive: [1] -17.9% | [2] 4.05% | [3] -33.4% | [4] -28.7% | [5] -6.6% | [6] -6.4%

Cc1ccc(S(=O)(=O)N(C)c2cc(Cl)c(I)cc2Cl)cc1
inactive: [1] 38.9% | [2] -5.05% | [3] 8.9% | [4] 0.25% | [5] 25.1% | [6] 5.2%

CCCC(=O)OCCOc1ccccc1
inactive: [1] 18.1% | [2] 2.3% | [3] 11% | [4] 7.2% | [5] 0.8% | [6] 2.5%

Cn1c(=O)oc2cc(C(=O)CN3CCN(Cc4ccc5c(c4)OCO5)CC3)c(Cl)cc21
inactive: [1] 29.5% | [2] 26.4% | [3] 61.8% | [4] 26.1% | [5] 53.4% | [6] 23.1%

COc1c(CO)cc(C)cc1CO
inactive: [1] 4.15% | [2] -0.5% | [3] -6.95% | [4] 3.05% | [5] -0.7% | [6] 0.5%

CC(C)(C)NC(NC(C)(C)C)=C(C(Cl)=C(Cl)Cl)[N+](=O)[O-]
inactive: [1] -2.1% | [2] -9.55% | [3] -6.15% | [4] 7.8% | [5] 12.7% | [6] -0.75%

NS(=O)(=O)c1ccc(N2C(=O)C3C(C2=O)C2(Cl)C(Cl)=C(Cl)C3(Cl)C2(Cl)Cl)cc1 (stereo not given)
inactive: [1] -6.4% | [2] -6.95% | [3] 3.25% | [4] 15.1% | [5] -4.7% | [6] 20.6%

COc1cc(NC(=O)CCN2CCOCC2)c2ncccc2c1
inactive: [1] 41.6% | [2] 3.6% | [3] 12.8% | [4] -29.4% | [5] 18.9% | [6] 43%

N#Cc1cn(Cc2ccccc2)c2ccccc2c1=O
inactive: [1] -0.3% | [2] -3.15% | [3] 3.95% | [4] 47.9% | [5] 7.3% | [6] 1.15%

CCCCCN(C(=O)c1ccccc1C(=O)N(CCCCC)c1ccccc1)c1ccccc1
inactive: [1] 15.3% | [2] 7.85% | [3] 15.8% | [4] 30.6% | [5] 3.4% | [6] 42%

Cc1cccc(OS(=O)(=O)c2ccccc2)c1
inactive: [1] 34.6% | [2] 16.2% | [3] 36% | [4] 8.1% | [5] -6.65% | [6] 24.8%

COC(=O)C1=NC(=O)C(C#N)=C(C(=O)OC)C1(C(=O)c1ccc(OC)cc1)c1ccc(OC)cc1 (stereo not given)
inactive: [1] -39.9% | [2] 3.7% | [3] -9.15% | [4] 13.8% | [5] 11.9% | [6] -12.1%

CCCCOC(=O)C1CCCCC1C(=O)OCCCC (stereo not given)
inactive: [1] -3.7% | [2] 14.8% | [3] -0.45% | [4] 63.1% | [5] 12.2% | [6] -21.4%

CC(C)=C1CC(C)(C)N=C1CCN1CCOCC1
inactive: [1] -12.3% | [2] -20.6% | [3] -12.5% | [4] -6% | [5] -11.3% | [6] -24.6%

CCOC(=O)/C=C\[C@H]1OC(C)(C)O[C@H]1[C@H](O)[C@H]1COC(C)(C)O1
inactive: [1] -22.3% | [2] -14.1% | [3] -15.4% | [4] 38% | [5] -11.8% | [6] -9.6%

COc1ccc(-c2cc3cc(OC)c(OC)cc3c[n+]2C)cc1OC
inactive: [1] 28.3% | [2] 5.4% | [3] 5.6% | [4] 16.1% | [5] -2.3% | [6] -0.55%

CCOC(=O)c1sc(Nc2cc(Cl)ccc2Cl)nc1C
inactive: [1] -6.2% | [2] -19.6% | [3] -9.2% | [4] -2% | [5] -8.3% | [6] -15.1%

Cc1c([N+](=O)[O-])cc(C(C)(C)C)c(OS(=O)(=O)N(C)C)c1[N+](=O)[O-]
inactive: [1] 34% | [2] 10.4% | [3] 34.5% | [4] 13.1% | [5] 18.1% | [6] 26.6%

CCC1CCC2c3c([nH]c4ccccc34)C3C(=O)N(c4ccc(OC)cc4)C(=O)C3C2C1 (stereo not given)
inactive: [1] -13.1% | [2] -10.6% | [3] 3.5% | [4] 6.65% | [5] 2.05% | [6] 24.4%

COc1ccc(CNc2nc3ccccc3nc2C(=O)O)cc1OC
inactive: [1] 1.9% | [2] 18.6% | [3] 4.4% | [4] 7.25% | [5] 9% | [6] -12.5%

FC(F)(F)c1cccc(-c2nc3nc(Cl)c(Cl)nc3[nH]2)c1
inactive: [1] 15.1% | [2] -2% | [3] -5.7% | [4] -15.7% | [5] 18.4% | [6] 26.3%

C(#CCOc1ccc2c(c1)OCO2)COc1ccc2c(c1)OCO2
inactive: [1] 29% | [2] 0.8% | [3] -18.8% | [4] -9.05% | [5] -8.8% | [6] 8.3%
